From PubChem BioAssay (NCI)
Compounds without any hit were thinned out: in the full panel of roughly 83,000, 20% have a hit.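 Activity criterion: percent growth below 10, measured after cells in 96-well plates were exposed to a single compound concentration for 48 hours.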 Values without a mark were called inactive. The source made the active and inactive calls.

Legend:
Experiment in all cases: NCI-60 one-dose screen, 48 h (100 = growth as untreated, 0 = no growth, -100 = all killed)
Conditions in all cases: 10 µM unless noted
[1] = system: NCI-H23 lung
[2] = system: NCI-H226 lung
[3] = system: NCI-H322M lung
[4] = system: HOP-62 NSCLC
[5] = system: NCI-H460 lung
[6] = system: HOP-92 NSCLC
[7] = system: NCI-H522 lung
[8] = system: A549/ATCC NSCLC
[9] = system: 786-0 renal
[10] = system: COLO 205 colon
[11] = system: DU-145 prostate
[12] = system: K-562 leukemia
[13] = system: MALME-3M melanoma
[14] = system: MDA-MB-231 breast
[15] = system: RXF 393 renal
[16] = system: SF-268 CNS
[17] = system: SF-295 CNS
[18] = system: SF-539 CNS
[19] = system: UACC-257 melanoma
[20] = system: M14 melanoma

## Cn1c2c(Cl)c(Cl)ccc2c2c(C#N)c[nH]c(=O)c21
[1]
  growth: 91%
[2]
  growth: 94.5%
[3]
  growth: 129%
[4]
  growth: 94.1%
[5]
  growth: 96.2%
[6]
  growth: 78.6%
[7]
  growth: 95.5%
[8]
  growth: 93.3%
[9]
  growth: 97.4%
[10]
  growth: 115%
[11]
  growth: 109%
[12]
  growth: 106%
[13]
  growth: 140%
[14]
  growth: 98.5%
[15]
  growth: 97.2%
[16]
  growth: 99%
[17]
  growth: 97.8%
[18]
  growth: 84.6%
[19]
  growth: 98.1%
[20]
  growth: 105%

## NC1=NN(c2ccccc2)C(=O)/C1=C/c1ccc(Cl)cc1
[1]
  growth: 98%
[2]
  growth: 99.2%
[3]
  growth: 97.8%
[4]
  growth: 95.3%
[5]
  growth: 99.1%
[6]
  growth: 91.6%
[7]
  growth: 90.6%
[8]
  growth: 98.5%
[9]
  growth: 94.4%
[10]
  growth: 95.7%
[11]
  growth: 107%
[12]
  growth: 102%
[13]
  growth: 92.4%
[14]
  growth: -99% (active)
[15]
  growth: 107%
[16]
  growth: 102%
[17]
  growth: 113%
[18]
  growth: 111%
[19]
  growth: 97.3%
[20]
  growth: 97.2%

## CC1=NN(c2ccc(S(=O)(=O)O)cc2Cl)C(=O)C1
[1]
  growth: 92.5%
[2]
  growth: 101%
[3]
  growth: 112%
[4]
  growth: 90%
[5]
  growth: 103%
[6]
  growth: 91.7%
[7]
  growth: 97.4%
[8]
  growth: 99.7%
[9]
  growth: 97.6%
[10]
  growth: 112%
[11]
  growth: 162%
[12]
  growth: 115%
[13]
  growth: 129%
[14]
  growth: 102%
[15]
  growth: 108%
[16]
  growth: 127%
[17]
  growth: 105%
[18]
  growth: 92.9%
[19]
  growth: 110%
[20]
  growth: 96.1%

## Cn1cc(-c2csc(-c3cn(CCCN4CCCCC4)c4ccc(F)cc34)n2)c2cccnc21
[1]
  growth: 89.2%
[2]
  growth: 91.6%
[3]
  growth: 86.8%
[4]
  growth: 99.3%
[5]
  growth: 96.1%
[6]
  growth: 49%
[7]
  growth: 103%
[8]
  growth: 92.2%
[9]
  growth: 40.3%
[10]
  growth: 98.9%
[11]
  growth: 98%
[12]
  growth: 0.833% (active)
[13]
  growth: -43% (active)
[14]
  growth: 64.2%
[15]
  growth: 64.9%
[16]
  growth: 89%
[17]
  growth: 99.9%
[18]
  growth: 83.6%
[19]
  growth: 70.6%
[20]
  growth: -73.4% (active)

## Cc1oc(-c2ccccc2Cl)cc1C(=O)Nc1ccc(S(N)(=O)=O)cc1
[1]
  growth: 96.4%
[2]
  growth: 96.1%
[3]
  growth: 102%
[4]
  growth: 105%
[5]
  growth: 107%
[6]
  growth: 107%
[7]
  growth: 97.3%
[8]
  growth: 105%
[9]
  growth: 103%
[10]
  growth: 116%
[11]
  growth: 104%
[12]
  growth: 96.3%
[13]
  growth: 98.6%
[14]
  growth: 93.3%
[15]
  growth: 111%
[16]
  growth: 104%
[17]
  growth: 104%
[18]
  growth: 95.4%
[19]
  growth: 95%
[20]
  growth: 93.8%

## Cc1nn(-c2ccc(Cl)cc2)c(=O)n1CCn1cnc2ccccc21
[1]
  growth: 96.2%
[2]
  growth: 103%
[3]
  growth: 96.8%
[4]
  growth: 101%
[5]
  growth: 107%
[6]
  growth: 101%
[7]
  growth: 85.3%
[8]
  growth: 106%
[9]
  growth: 87.4%
[10]
  growth: 118%
[11]
  growth: 114%
[12]
  growth: 97.1%
[13]
  growth: 109%
[14]
  growth: 111%
[15]
  growth: 107%
[16]
  growth: 107%
[17]
  growth: 82.8%
[18]
  growth: 101%
[19]
  growth: 103%
[20]
  growth: 96.7%

## NCCNc1nc(-c2ccccc2)nc2nc(-c3ccccc3)oc12
[1]
  growth: 90.6%
[2]
  growth: 86.1%
[3]
  growth: 104%
[4]
  growth: 85.6%
[5]
  growth: 98.4%
[6]
  growth: 55.1%
[7]
  growth: 105%
[8]
  growth: 93.6%
[9]
  growth: 81%
[10]
  growth: 87.4%
[11]
  growth: 98.2%
[12]
  growth: 24.2%
[13]
  growth: 102%
[14]
  growth: 92.8%
[15]
  growth: 85.9%
[16]
  growth: 73.3%
[17]
  growth: 101%
[18]
  growth: 90.4%
[19]
  growth: 111%
[20]
  growth: 97.8%

## C=C(C)[C@@H]1CC[C@]2(CN)CC[C@]3(C)[C@H](CC[C@@H]4[C@@]5(C)CCC(=O)NC(C)(C)[C@@H]5CC[C@]43C)[C@@H]12
[1]
  growth: 85.3%
[2]
  growth: 88.1%
[3]
  growth: 89.1%
[4]
  growth: 81.6%
[5]
  growth: 90.3%
[6]
  growth: 54.6%
[7]
  growth: 88%
[8]
  growth: 59.3%
[9]
  growth: 84.6%
[10]
  growth: 75.9%
[11]
  growth: 75%
[12]
  growth: -4.63% (active)
[13]
  growth: -14.1% (active)
[14]
  growth: 58.7%
[15]
  growth: 59%
[16]
  growth: 64.5%
[17]
  growth: 82.1%
[18]
  growth: 75.2%
[19]
  growth: 29.6%
[20]
  growth: 70.9%

## Cn1cc(-c2csc(-c3cn(CCNC(=O)OC(C)(C)C)c4ccc(F)cc34)n2)c2cccnc21
[1]
  growth: 57%
[2]
  growth: 50.8%
[3]
  growth: 83.9%
[4]
  growth: 65.7%
[5]
  growth: 85.9%
[6]
  growth: 49.2%
[7]
  growth: 44.3%
[8]
  growth: 63.1%
[9]
  growth: 88.1%
[10]
  growth: 67.5%
[11]
  growth: 94.2%
[12]
  growth: 56.4%
[13]
  growth: 83.2%
[14]
  growth: 78.4%
[15]
  growth: 105%
[16]
  growth: 81.4%
[17]
  growth: 86.2%
[18]
  growth: 81.7%
[19]
  growth: 94.2%
[20]
  growth: 52.3%

## CC(C)(C)c1[nH]nc2c1C(c1cc3ccccc3[nH]c1=O)Nc1cc(C(=O)OCc3ccccc3)ccc1N2 (stereo not given)
[1]
  growth: 69%
[2]
  growth: 74.8%
[3]
  growth: 63%
[4]
  growth: 65.1%
[5]
  growth: 19.4%
[6]
  growth: 87.7%
[7]
  growth: 74.6%
[8]
  growth: 41.6%
[9]
  growth: 49.4%
[10]
  growth: 84.3%
[11]
  growth: 65%
[12]
  growth: 17.1%
[13]
  growth: 58.7%
[14]
  growth: 63.3%
[15]
  growth: 59.7%
[16]
  growth: 58.9%
[17]
  growth: 30.3%
[18]
  growth: 66.1%
[19]
  growth: 69.7%
[20]
  growth: 55.6%

## CC1(C)NCCC[C@]2(C)[C@H]3CC[C@@H]4[C@H]5[C@H](C(=O)/C=C/c6ccccn6)CC[C@]5(CO)CC[C@@]4(C)[C@]3(C)CC[C@@H]12
[1]
  growth: 72.9%
[2]
  growth: 85.5%
[3]
  growth: 86.4%
[4]
  growth: 77%
[5]
  growth: 25.1%
[6]
  growth: 35.6%
[7]
  growth: 54.4%
[8]
  growth: 36.9%
[9]
  growth: 85.4%
[10]
  growth: -74.3% (active)
[11]
  growth: 67.7%
[12]
  growth: -2.17% (active)
[13]
  growth: 73.6%
[14]
  growth: 71.1%
[15]
  growth: 56.7%
[16]
  growth: 78.7%
[17]
  growth: 88.8%
[18]
  growth: 86.1%
[19]
  growth: 64%
[20]
  growth: 61.1%

## COC(=O)C(Cc1ccccc1)n1cc(COc2nc(Cl)nc(Nc3ccc(Cl)cc3)n2)nn1 (stereo not given)
[1]
  growth: 92.5%
[2]
  growth: 99.8%
[3]
  growth: 95.3%
[4]
  growth: 95%
[5]
  growth: 101%
[6]
  growth: 105%
[7]
  growth: 88.2%
[8]
  growth: 102%
[9]
  growth: 98.9%
[10]
  growth: 117%
[11]
  growth: 81.5%
[12]
  growth: 90.6%
[13]
  growth: 89.4%
[14]
  growth: 94%
[15]
  growth: 101%
[16]
  growth: 97.8%
[17]
  growth: 101%
[18]
  growth: 97.4%
[19]
  growth: 94.7%
[20]
  growth: 91.5%

## COc1cnc2c(c1)C(=O)c1c-2n(CCCNC2=NCCS2)c(=O)c2cc([N+](=O)[O-])ccc12
[1]
  growth: -47.1% (active)
[2]
  growth: 8.43% (active)
[3]
  growth: -19.6% (active)
[4]
  growth: -59.6% (active)
[5]
  growth: -81.9% (active)
[6]
  growth: 24.9%
[7]
  growth: 22.8%
[8]
  growth: -77.2% (active)
[9]
  growth: -93% (active)
[10]
  growth: -67.1% (active)
[11]
  growth: -74.7% (active)
[12]
  growth: -14.9% (active)
[13]
  growth: -60.6% (active)
[14]
  growth: -58.4% (active)
[15]
  growth: -2.16% (active)
[16]
  growth: -39.4% (active)
[17]
  growth: 11.7%
[18]
  growth: -66.5% (active)
[19]
  growth: 35.4%
[20]
  growth: -73.5% (active)

## COc1ccc(OC)c(-c2c(C#N)c(-c3ccco3)nc3c2c(-c2ccccc2)nn3-c2ccccc2)c1
[1]
  growth: 96.7%
[2]
  growth: 90.1%
[3]
  growth: 103%
[4]
  growth: 106%
[5]
  growth: 101%
[6]
  growth: 78.5%
[7]
  growth: 81.9%
[8]
  growth: 94.9%
[9]
  growth: 100%
[10]
  growth: 119%
[11]
  growth: 102%
[12]
  growth: 105%
[13]
  growth: 112%
[14]
  growth: 90%
[15]
  growth: 99.8%
[16]
  growth: 96.2%
[17]
  growth: 98.9%
[18]
  growth: 92.6%
[19]
  growth: 99.7%
[20]
  growth: 108%

## CCN(CC)c1ccc(/C=C/c2cc(C)c3ccccc3n2)cc1
[1]
  growth: 64%
[2]
  growth: 61.1%
[3]
  growth: 101%
[4]
  growth: 46.7%
[5]
  growth: 43%
[6]
  growth: 82.2%
[7]
  growth: 31.3%
[8]
  growth: 53.9%
[9]
  growth: 94.6%
[10]
  growth: 24.7%
[11]
  growth: 94.2%
[12]
  growth: 25.3%
[13]
  growth: 59.4%
[14]
  growth: 42.4%
[15]
  growth: 13.2%
[16]
  growth: 82.5%
[17]
  growth: 41.5%
[18]
  growth: 48.4%
[19]
  growth: 60.5%
[20]
  growth: 38.2%
